Each structure is given as a SMILES string.

The experiment is described as follows: basal MM1S mitochondrial membrane potential changes, profiling panel, cell-based, JC-1 fluorescence, 24 h, 100 nL compound (AID 1170). Note: test concentration not given here. To be noted: higher = more signal.
For `COc1ccc([Si](C)(C)[C@@H]2[C@@H](CCn3cc([C@H](O)c4ccccc4)nn3)O[C@]3(C(=O)N(c4ccccc4)c4ccccc43)[C@H]2C)cc1`, the z-score is -0.681.
The result for `CCN(CC)c1ccc(N2CC=CC34O[C@@H]5C=CCCOC(=O)C5[C@H]3C(=O)N(CCO)[C@@H]4C2=O)cc1` (stereo partly specified) reads 0.639.
As for `COc1ccc([Si](C)(C)[C@H]2[C@H](CCO)O[C@@]3(C(=O)N(Cc4ccc(N5C(=O)c6ccccc6Oc6ccccc65)cc4)c4ccccc43)[C@@H]2C)cc1`, the z-score was -2.04.
The result for `CC(C)CNC(=O)[C@@]1(C)c2ccccc2C(=O)N(Cc2cc(C(F)(F)F)cc(C(F)(F)F)c2)[C@H]1c1ccc(CO)cc1` reads -0.939.
`[N-]=[N+]=NC[C@H](Cc1ccccc1)NC(=O)c1ccccc1` gave a z-score of 0.171.
The result for `CN(C)C(=O)[C@]1(CCS(=O)(=O)c2ccccc2)N=C(c2ccc(OCCCO)cc2)O[C@@H]1c1ccccc1` reads -1.24.
The result for `O=C(CS)NCCCCCNC(=O)[C@@H]1C[C@@H]2C(=O)N[C@@H](Cc3ccccc3)C(=O)N2[C@@H]1c1cccc(OCCO)c1` reads -0.156; that for `CN1C(=O)C2C=CC(C(O)c3ccc(F)cc3)N(NC(=O)OC(C)(C)C)C2C1=O` (stereo unspecified), 1.3.
The result for `[N-]=[N+]=NCc1ccccc1[C@@H]1OC(c2ccc(OCCCO)cc2)=N[C@]1(Cc1ccccc1)C(=O)NCCN1CCOCC1` reads 0.424.
Regarding `[N-]=[N+]=Nc1ccccc1[C@@H]1OC(c2ccc(OCCCO)cc2)=N[C@]1(Cc1ccccc1)C(=O)NCc1ccccc1`, the z-score was -2.59.
Under `CO[C@H]1O[C@H](CO)[C@@H](OC(=O)Nc2ccc(C#N)cc2)[C@@H]2OC(=O)[C@H](Cc3cccc(Br)c3)C/C=C/C[C@@H](Cc3cccc(Br)c3)C(=O)O[C@@H]12` stands -0.935.
The result for `CC(C)C[C@@H]1NC(=O)[C@@]23C(=O)N[C@@H](Cc4ccccc4)C2[C@H](C)[C@@]2(C)O[C@H]2C3/C=C/C/C=C\CNC(=O)[C@@H](C)NC1=O` (stereo partly specified) reads -0.342; that for `COCCOC(=O)N1C(=O)[C@@]2(c3cc(C#CCC(C(=O)OC)C(=O)OC)ccc31)[C@H](c1ccc(O)cc1)N1[C@H](c3ccccc3)[C@H](c3ccccc3)OC(=O)[C@H]1[C@@H]2C(=O)NC[C@H](O)c1ccccc1`, -0.91; that for `C=CCC(OC(C)=O)[C@@H]1[C@@H](N(Cc2ccc(-c3cccc(C(F)(F)F)c3)o2)C(=O)c2ccc(C)cc2)c2cc(OCCCO)ccc2N1C(=O)Cc1ccc(OC)cc1` (stereo partly specified), -0.83.
The result for `CCCCC(=O)N(CCN1CCOCC1)[C@@H]1CC(C(=O)NCCO)=C[C@H](Oc2c(I)cc(CO)cc2OC)[C@H]1O` reads -0.109.
Take `O=C1NC(=O)C2C1C=CC(C(O)c1ccccn1)N2Nc1ccc(Cl)cc1Cl` (stereo unspecified): the z-score is -0.173.
The result for `C=CCC(OC(C)=O)[C@@H]1[C@@H](N(Cc2ccc(-c3cccc(C(F)(F)F)c3)o2)C(=O)Cc2ccc(OC)cc2)c2cc(OCCCO)ccc2N1C(=O)Cc1ccc2ccccc2c1` (stereo partly specified) reads 0.296; that for `C=C[C@@H](C)[C@H](O)c1ccc(OCCO)cc1`, -0.612.
The result for `O=C1O[C@H](c2ccccc2)[C@H](c2ccccc2)N2[C@H]1[C@@H](C(=O)N1CCCCCCC1)[C@]1(C(=O)Nc3ccc(C#CC4(O)CCCCCC4)cc31)[C@H]2c1ccccc1OCCO` reads -1.26; that for `O=C1O[C@H](c2ccccc2)[C@H](c2ccccc2)N2[C@H]1[C@@H](C(=O)N1CCCCCCC1)[C@]1(C(=O)Nc3ccc(C#CC4(O)CCCCCC4)cc31)[C@H]2c1ccc(O)cc1`, -0.515.
The result for `COCCOC(=O)N1C(=O)[C@@]2(c3ccccc31)[C@H](c1ccc(OCCO)cc1)N1[C@H](c3ccccc3)[C@H](c3ccccc3)OC(=O)[C@H]1[C@@H]2C(=O)N1CCCCCCC1` reads -0.899; that for `CC(=O)NCCCC[C@@H]1NC(=O)[C@@H]2C[C@H](C(=O)NCCCCCCN)[C@H](c3cccc(OCCO)c3)N2C1=O`, 0.0193.
In turn, `[N-]=[N+]=Nc1ccccc1C[C@]1(C(=O)O)N=C(c2ccc(OCCCO)cc2)O[C@H]1c1ccccc1N=[N+]=[N-]` had a z-score of 0.51.
Under `CCN(CC)c1ccc(N2CC=CC34O[C@@H]5/C=C\CCC(C)OC(=O)C5[C@H]3C(=O)N(C(C)CO)[C@@H]4C2=O)cc1` (stereo partly specified) stands -0.585.
Under `O=C(O)[C@H]1C[C@H]2C(=O)N[C@@H](Cc3ccccc3)C(=O)N2[C@H]1c1cccc(OCCO)c1` stands -1.18; under `CCCCCCCCCCC(O)C1C=CC2C(=O)N(C)C(=O)C2N1Nc1cc(OC)c(OC)c(OC)c1` (stereo unspecified), -2.12.
The result for `C=CCN1C(=O)[C@]2(O[C@H](CCO)[C@@H]([Si](C)(C)c3ccc(OC)cc3)[C@@H]2C)c2cc(N3C(=O)COc4ccccc43)ccc21` reads -2.25.
In turn, `CCOC(=O)C1=CCC(c2ccccc2)N(S(=O)(=O)c2ccc([N+](=O)[O-])cc2)C1` (stereo unspecified) showed a z-score of -1.37.
The result for `CCOC(=O)C1=C[C@@H](c2ccccc2)N(S(=O)(=O)c2ccc(C)cc2)[C@H]1c1ccccc1` reads -0.0131; that for `C=CCNC(=O)[C@@H]1[C@H]2C(=O)O[C@H](c3ccccc3)[C@H](c3ccccc3)N2[C@H](c2ccc(O)cc2)[C@@]12C(=O)Nc1ccc(C#CCC(C(=O)OC)C(=O)OC)cc12`, -2.23.
The result for `C=C[C@@H](C)[C@@H](OC(=O)Nc1ccc(SC)cc1)c1ccc(OCCO)cc1` reads -0.434; that for `COc1cc(NN2C(C(O)c3cc(OC)c(OC)c(OC)c3)C=CC3C(=O)N(c4ccccc4)C(=O)C32)cc(OC)c1OC` (stereo unspecified), -0.755; that for `COc1ccc([Si](C)(C)[C@@H]2[C@@H](CC(=O)N3Cc4ccccc4C[C@H]3CO)O[C@]3(C(=O)N(Cc4ccc(N5CCC5=O)cc4)c4ccccc43)[C@H]2C)cc1`, -0.502.
Under `CN(C)C(=O)[C@@]1(CCC(=O)OC(C)(C)C)N=C(c2ccc(OCCCO)cc2)O[C@H]1c1ccccc1CN=[N+]=[N-]` stands -0.496; under `CCOC(=O)C[C@H]1[C@H](OC(=O)c2ccccc2-c2ccccc2)[C@@H](NC(=O)c2ccccc2)c2cc(OCCCO)ccc2N1C(=O)c1ccccc1`, 0.318.
The molecule `CN(C)CCCC[C@@H]1NC(=O)[C@@H]2C[C@H](C(=O)O)[C@H](c3cccc(OCCO)c3)N2C1=O` came in with a z-score of 0.174.

Source of the values: PubChem BioAssay.
